{"source": "PubChem BioAssay (NCI)", "note": "The panel holds about 79,000 compounds, 15% with a hit somewhere; the sample as a whole holds those more often. A number with no mark means an inactive call. Activity calls are given as the source filed them. No stated cut-off is given here; in the data, active means growth inhibition above about 70%; inactive means the rest."}
{"test": "NCI Yeast Anticancer Drug Screen. Data for the mec2-1 strain (AID 157)", "conditions": "S. cerevisiae mec2-1 strain, at 50.0 µM, active compounds read high", "protocol": "Growth inhibition of yeast strains with defined genetic alterations is measured as a screen for potential anti-cancer activity. Selected strains with alterations in DNA damage repair or cell cycle control were exposed to compounds and growth inhibition was measured relative to vehicle treated controls. The strain used in this assay is mec2-1"}
{"smiles": "ClCC[n+]1ccc2ccccc2c1", "growth inhibition": "11.6%"}
{"smiles": "CCCCCC/C=N/Nc1ccc([N+](=O)[O-])cc1[N+](=O)[O-]", "growth inhibition": "-18.9%"}
{"smiles": "C=CCC1(C(=O)NC)c2ccccc2-c2ccccc21", "growth inhibition": "-6.4%"}
{"smiles": "N/C(=N\\OC(=O)Nc1cccc(Cl)c1)C(Cl)(Cl)Cl", "growth inhibition": "99.5% (active)"}
{"smiles": "O=S1(=O)C2C=CC1CCCC2", "growth inhibition": "-12.7%"}
{"smiles": "O=C(Nc1cccc2ccccc12)OCCBr", "growth inhibition": "-9.95%"}
{"smiles": "NCCNC(=O)c1ccccc1", "growth inhibition": "1.8%"}
{"smiles": "C1=CC2CCC1C1CSCC21", "note": "(stereo not given)", "growth inhibition": "-11.6%"}
{"smiles": "CCCCC(CC)/C(C)=N/NC(N)=O", "note": "(stereo not given)", "growth inhibition": "9.55%"}
{"smiles": "CCOC(=O)c1cnc(=S)n(CCC(C)C)c1N", "growth inhibition": "8.25%"}
{"smiles": "Cc1c[nH]c2nc(C)n(-c3ccccc3F)c(=N)c12", "growth inhibition": "-2.75%"}
{"smiles": "Cc1ccc2occ(-c3nnc(NC(=O)c4ccccc4)s3)c(=O)c2c1", "growth inhibition": "-9.75%"}
{"smiles": "Cc1nc(N)c(N2CCN(S(=O)(=O)N(Cc3ccccc3)Cc3ccccc3)CC2)c(=O)[nH]1", "growth inhibition": "2.3%"}
{"smiles": "CC(=O)O[C@H]1CC[C@@]2(C)C(=CC(=O)[C@H]3[C@@H]4CC[C@H]([C@H](C)CCCC(C)C)[C@@]4(C)CC[C@@H]32)C1", "growth inhibition": "19.1%"}
{"smiles": "COC(=O)C1C2CC3C(C2=O)C31", "note": "(stereo not given)", "growth inhibition": "-4.7%"}
{"smiles": "CNC(=S)SSSC(=S)NC", "growth inhibition": "-1.9%"}
{"smiles": "CC12NC(=O)NC1(C)NC(=O)N2", "note": "(stereo not given)", "growth inhibition": "-6.3%"}
{"smiles": "CC1(c2ccccc2)CCN(C2CC2)CO1", "note": "(stereo not given)", "growth inhibition": "15.2%"}
{"smiles": "O=C(O)C1CC2C3CCC2C1C3=O", "note": "(stereo not given)", "growth inhibition": "-26.3%"}
{"smiles": "OCCNCc1cccc(-c2ccccc2)c1O", "growth inhibition": "3%"}
{"smiles": "COc1cc([C@@H]2c3cc4c(cc3[C@@H](Nc3ccc(NC(=O)c5cc(NC(=O)c6cc([N+](=O)[O-])cn6C)cn5C)cc3)[C@H]3COC(=O)[C@H]23)OCO4)cc(OC)c1O", "growth inhibition": "31.6%"}
{"smiles": "O=c1cc(Cl)ncn1C1OC(CO)C(O)C1O", "note": "(stereo not given)", "growth inhibition": "-21.1%"}
{"smiles": "CCc1cnccc1C", "growth inhibition": "-14.9%"}
{"smiles": "COC(=O)c1nc(N)nc(C(=O)OC)c1C(=O)c1c(C)[nH]c2ccccc12", "growth inhibition": "-20%"}
{"smiles": "CC(=O)Nc1ccc(S(=O)(=O)NC2(C)C(=O)N(C)C(=O)N(C)C2=O)cc1", "growth inhibition": "15.2%"}
{"smiles": "Nc1cccc(S(=O)(=O)Nc2ccccc2)c1", "growth inhibition": "25.6%"}
{"smiles": "O=C1C2C3CCC(O3)C2C(=O)N1c1ccccn1", "note": "(stereo not given)", "growth inhibition": "-11.6%"}
{"smiles": "CC(=O)C1CCC(CCCC(C)C)CC1", "note": "(stereo not given)", "growth inhibition": "-2.4%"}
{"smiles": "Cc1ccc(S(=O)(=O)N(C)C(C(=O)O)c2ccccc2)cc1", "note": "(stereo not given)", "growth inhibition": "-1.35%"}
{"smiles": "CC1(C)CC(=O)C2=C(C1)NC(SSC1=C(C#N)C(c3ccc(F)cc3)C3=C(CC(C)(C)CC3=O)N1)=C(C#N)C2c1ccc(F)cc1", "note": "(stereo not given)", "growth inhibition": "-12.8%"}
{"smiles": "CC(=O)NNC(=S)/N=C\\c1c(O)c2ccccc2oc1=O", "growth inhibition": "-45.6%"}
{"smiles": "CCOc1cn(C2OC(CO)C(O)C2O)c(=O)[nH]c1=O", "note": "(stereo not given)", "growth inhibition": "-28.4%"}
{"smiles": "C=C1C(=O)O[C@H]2[C@H]1CC(=O)/C(C)=C\\CC[C@@]1(C)O[C@@H]21", "growth inhibition": "59.4%"}
{"smiles": "COc1ccc(NS(=O)(=O)c2ccc(NCc3c4ccccc4nc4ccccc34)cc2)nn1", "growth inhibition": "8.2%"}
{"smiles": "CC(C)[Si]1(C(C)C)N([Si](C)(C)F)[Si](C(C)C)(C(C)C)N1[Si](C)(C)F", "growth inhibition": "6.25%"}
{"smiles": "CC(C)CCCC(C)C1CCC2C3CC=C4CCCCC4(C)C3CCC12C", "note": "(stereo not given)", "growth inhibition": "-4.25%"}
{"smiles": "Cc1cc(=O)n2c(c1)[nH]c1ccccc12", "growth inhibition": "0.3%"}
{"smiles": "COc1ccc2c(c1)c1ccc3c(c1n2C)C(=O)C=CC3=O", "growth inhibition": "-1.6%"}
{"smiles": "C=C1C(=O)OC2C=C(C)CC3C=C(CCC=C(C)CCC12)C(=O)O3", "note": "(stereo not given)", "growth inhibition": "-33.5%"}
{"smiles": "Nc1ncnc2c1ncn2-c1ccccc1Cl", "growth inhibition": "8.35%"}
